Test results taken from PubChem BioAssay (NCATS).
“And” between values parts separate entries of the source, which are not always exact repeats. Equal entries are not always repeated. Records with an inconclusive call do not appear. A call without a number means that no potency is given here. The source made the active and inactive calls. Unless noted, calls come from the whole dose curve; as a rule, active = well fitted curve in the direction sought with a large enough effect; inconclusive = small, poorly fitted or top-dose-only effect, or another doubt; inactive = no such curve, though single readings can be large; an effect the other way counts as inactive or inconclusive.

How the values were obtained:
[1] = biological target: Mitogen-activated protein kinase 10 (Mus musculus) (UniProt Q61831); experiment: JNK3 AlphaScreen Assay (AID 530; active = well fitted curve in either direction with a large enough effect, not every such curve was filed as active;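 note: kinase came from lysate of stimulated human HepG2 cells; signal reports phosphorylation of biotinylated GST-cJun 1-79 at Ser73 with 10 µM ATP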)
Outline: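 qHTS titrations with 15 min compound pre-incubation before adding ATP (10 uM final). Read-out: AlphaScreen of Ser73-phosphorylated biotin-GST-cJun using HepG2 lysate JNK3 activated by IL-1β and TNFα.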

[2] = Cellular Toxicity (caspase-3) Jurkat (AID 655); conditions: Jurkat caspase-3 activation, luminescence; caspase-3 activation: at 92.2 µM (top of the series), DMSO = 0%, tamoxifen = 100%;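 note: cells exposed to compound for 16 h at 37 °C before reading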
Outline: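 qHTS in human Jurkat T-cell leukemia line: 16 hr compound treatment at 37 °C, caspase-3/7 activity measured by Caspase-Glo luminescence. AC50 derived from Hill equation.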

[3] = Cellular Toxicity (caspase-3) N2a (AID 665);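 note: compound exposure lasted 16 h at 37 °C before readout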
Outline: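 Caspase-3/7 activation, measured as increased luminescence from aminoluciferin release, is quantified in mouse N2a cells exposed to compounds for 16 h. Values are normalized to DMSO and 10 uM staurosporine, with AC50 derived by Hill modelling.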

[4] = Cellular Toxicity (caspase-3) Renal Proximal Tubule (AID 667);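 note: cells exposed to compound for 16 hours at 37 °C before detection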
Outline: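 Caspase-Glo 3/7 read-out, rat primary kidney proximal tubule cells. Compound exposure 16 h, 37 °C; detection after 1 h at RT. Activity scaled to DMSO and 10 uM staurosporine.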

[5] = biological target: Cytochrome P450 3A4 (Homo sapiens) (UniProt P08684); experiment: qHTS Assay for Inhibitors and Substrates of Cytochrome P450 3A4 (AID 884); note: nearly all actives have a fitted effect of over 50% in size
Chain of Cytochrome P450 3A4 (Homo sapiens) (P08684 whole entry, looked up): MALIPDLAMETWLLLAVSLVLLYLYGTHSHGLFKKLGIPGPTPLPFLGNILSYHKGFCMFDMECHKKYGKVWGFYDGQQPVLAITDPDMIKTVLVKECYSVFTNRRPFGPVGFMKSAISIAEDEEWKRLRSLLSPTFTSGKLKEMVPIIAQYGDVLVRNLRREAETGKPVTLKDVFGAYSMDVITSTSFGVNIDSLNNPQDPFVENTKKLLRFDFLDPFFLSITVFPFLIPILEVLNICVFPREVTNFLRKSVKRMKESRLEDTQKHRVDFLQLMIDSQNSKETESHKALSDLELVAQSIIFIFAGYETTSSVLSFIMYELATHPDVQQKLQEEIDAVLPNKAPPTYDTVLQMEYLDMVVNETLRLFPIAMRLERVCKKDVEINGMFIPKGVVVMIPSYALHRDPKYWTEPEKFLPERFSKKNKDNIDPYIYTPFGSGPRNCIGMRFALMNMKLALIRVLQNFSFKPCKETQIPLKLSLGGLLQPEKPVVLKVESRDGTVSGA
Outline: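 Luminescent readout of luciferin produced by CYP3A4 (20 nM) dealkylation of Luciferin-PPXE, 25 uM (its KM). NADPH-driven reaction ran 60 min at RT after 10 min compound preincubation; data scaled to 57 uM ketoconazole as 100% inhibition.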

[6] = MultiTox-Fluor Cytotoxicity Assay - LYMP1-001 - Live Cells (AID 947)
[7] = Cell Viability - LYMP1-003 - Assay at 40 hr (AID 964); note: nearly all actives have a fitted effect of over 60% in size
Outline: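 Luminescent ATP signal (CellTiter-Glo) served as the viability read-out after 40 hr compound treatment of human lymphoblastoid LYMP1-003 cells at 37 C. Decreases in ATP were fitted with the Hill equation to give AC50.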

[8] = Cell Viability - LYMP2-004 (AID 966);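 note: cells exposed to compound for 24 h; nearly all actives have a fitted effect of over 65% in size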
Outline: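 qHTS cytotoxicity: human lymphoblastoid line, 24 hr compound treatment, 37 C, complete medium. Viability read as cellular ATP via luciferase luminescence; tetraoctylammonium bromide served as positive control.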

[9] = Cell Viability - LYMP2-017 (AID 972);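 note: cells exposed to compound for 24 hours at 37 °C; nearly all actives have a fitted effect of over 55% in size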
Outline: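 Cytotoxicity is scored as a concentration-dependent drop in cellular ATP in a human lymphoblastoid line after 24 hr treatment at 37 C. Values are AC50s from Hill-equation modelling.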

[10] = Cell Viability - LYMP2-019 (AID 973);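 note: cells exposed to compound for 24 h at 37 °C; nearly all actives have a fitted effect of over 55% in size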
Outline: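 Cytotoxicity is scored as a concentration-dependent drop in cellular ATP after cells (2500/well) receive compound for 24 hr at 37 C. Tetraoctylammonium bromide serves as positive control.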

[11] = Cell Viability - LYMP2-007 (AID 979);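 note: cells exposed to compound for 24 h before reading; nearly all actives have a fitted effect of over 60% in size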
Outline: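 Cells are seeded at 2500 per well and rested 5 hr. Compounds are then added over a concentration series for 24 hr at 37 C. CellTiter-Glo is added for 30 min at room temperature before luminescence reading.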

[12] = Cell Viability - LYMP2-008 (AID 980);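 note: cells exposed to compound for 24 h at 37 °C; nearly all actives have a fitted effect of over 60% in size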
Outline: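 Cells seeded at 2500/well and rested 5 hr at 37 C; compounds added over a concentration range and incubated 24 hr at 37 C; CellTiter-Glo added, 30 min at room temperature; luminescence read and AC50 fitted with Hill model.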

[13] = Cell Viability - LYMP2-012 (AID 982);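 note: cellular ATP by luciferase luminescence where a drop means cytotoxicity; cells exposed to compound for one day before reading; nearly all actives have a fitted effect of over 55% in size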
[14] = Cell Viability - LYMP2-014 (AID 983);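 note: cells exposed to compound for 24 h at 37 °C; nearly all actives have a fitted effect of over 50% in size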
Outline: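 Cells are plated at 2500/well and left 5 hr at 37 C. Compounds are added across a concentration range and incubated 24 hr at 37 C in complete medium. CellTiter-Glo is added, and luminescence is read after 30 min at room temperature.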

[15] = Cell Viability - LYMP2-018 (AID 985);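 note: compound exposure lasted 24 hr at 37 °C; nearly all actives have a fitted effect of over 50% in size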
Outline: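 Seed 2500 lymphoblastoid cells per well, incubate 5 hr at 37 C, add compound and incubate 24 hr at 37 C, add CellTiter-Glo, wait 30 min at room temperature, then read luminescence.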

[16] = Cell Viability - LYMP1-002 - Assay at 40 hr (AID 994); note: nearly all actives have a fitted effect of over 60% in size
Outline: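 Cells are plated at 2500 per well and rested 5 hr at 37 C. Compounds are added and incubated 40 hr at 37 C. CellTiter-Glo reagent is added for 30 min at room temperature before luminescence is read.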

[17] = qHTS assay for small molecule antagonists of retinoid X receptor alpha signaling (AID 588546); conditions: HEK293T RXRa-UAS-bla, beta-lactamase ratio, antagonist mode; measured here: W530 green channel, cytotoxicity proxy;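 note: cells stimulated with 9-cis-retinoic acid as agonist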
Outline: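 Beta-lactamase reporter inhibition, read as CCF4 fluorescence ratio (ex 405, em 460/530 nm) after 2 h at RT. HEK293T UAS-bla cells, 2500/well, were stimulated with 9-cis-RA at 500 or 100 nM final alongside test compound for 18 h at 37 C.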

[18] = biological target: Voltage-gated inwardly rectifying potassium channel KCNH2 (Homo sapiens) (UniProt Q12809); experiment: qHTS Assay for Small Molecule Inhibitors of the Human hERG Channel Activity (AID 588834);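 note: top concentration of the series differs between compounds; lower thallium flux fluorescence means stronger hERG block; nearly all actives have a fitted effect of over 50% in size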
Chain of Voltage-gated inwardly rectifying potassium channel KCNH2 (Homo sapiens) (Q12809 whole entry, looked up): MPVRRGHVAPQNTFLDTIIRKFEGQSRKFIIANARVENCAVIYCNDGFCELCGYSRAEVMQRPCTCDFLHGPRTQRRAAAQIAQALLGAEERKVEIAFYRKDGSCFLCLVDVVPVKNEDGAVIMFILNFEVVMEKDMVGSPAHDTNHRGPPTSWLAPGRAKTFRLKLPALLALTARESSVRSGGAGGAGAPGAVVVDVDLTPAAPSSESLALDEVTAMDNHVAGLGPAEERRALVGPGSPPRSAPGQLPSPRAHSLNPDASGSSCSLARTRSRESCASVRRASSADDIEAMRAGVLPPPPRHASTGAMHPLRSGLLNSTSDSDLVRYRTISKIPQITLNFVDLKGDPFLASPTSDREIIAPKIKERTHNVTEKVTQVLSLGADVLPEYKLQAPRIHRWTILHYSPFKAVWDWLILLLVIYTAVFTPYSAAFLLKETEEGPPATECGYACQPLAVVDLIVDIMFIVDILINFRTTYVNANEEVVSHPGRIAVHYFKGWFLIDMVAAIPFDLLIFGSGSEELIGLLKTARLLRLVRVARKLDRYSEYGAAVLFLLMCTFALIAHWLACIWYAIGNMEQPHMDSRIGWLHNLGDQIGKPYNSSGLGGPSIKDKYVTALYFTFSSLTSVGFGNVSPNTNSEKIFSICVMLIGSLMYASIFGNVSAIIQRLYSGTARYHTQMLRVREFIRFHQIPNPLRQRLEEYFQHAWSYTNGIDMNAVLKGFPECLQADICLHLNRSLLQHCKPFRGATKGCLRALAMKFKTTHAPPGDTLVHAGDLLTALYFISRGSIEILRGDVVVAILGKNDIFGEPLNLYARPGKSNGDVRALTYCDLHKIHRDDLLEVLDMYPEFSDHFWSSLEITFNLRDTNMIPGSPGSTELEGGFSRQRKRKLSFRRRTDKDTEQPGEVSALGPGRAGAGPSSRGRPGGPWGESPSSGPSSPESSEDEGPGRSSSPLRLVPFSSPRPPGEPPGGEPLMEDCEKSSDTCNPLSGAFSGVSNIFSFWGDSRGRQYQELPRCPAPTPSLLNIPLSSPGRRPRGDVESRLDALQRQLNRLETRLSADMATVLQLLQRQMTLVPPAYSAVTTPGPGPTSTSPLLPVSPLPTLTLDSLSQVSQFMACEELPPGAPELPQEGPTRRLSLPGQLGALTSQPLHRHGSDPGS
Outline: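 Homogeneous FluxOR thallium flux assay using hERG-expressing U2OS cells (BacMam). Compound treatment about 10 minutes preceded stimulation; reduced fluorescence taken as channel block.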

[19] = biological target: Tumor necrosis factor (Homo sapiens) (UniProt P01375); experiment: qHTS assay to identify small molecules that stimulate Tumor Necrosis Factor-alpha (TNF-alpha) secretion (AID 651757; active = well fitted curve in the direction sought with a large enough effect in the signal ratio; the % refers to the signal ratio)
Chain of Tumor necrosis factor (Homo sapiens) (P01375 whole entry, looked up): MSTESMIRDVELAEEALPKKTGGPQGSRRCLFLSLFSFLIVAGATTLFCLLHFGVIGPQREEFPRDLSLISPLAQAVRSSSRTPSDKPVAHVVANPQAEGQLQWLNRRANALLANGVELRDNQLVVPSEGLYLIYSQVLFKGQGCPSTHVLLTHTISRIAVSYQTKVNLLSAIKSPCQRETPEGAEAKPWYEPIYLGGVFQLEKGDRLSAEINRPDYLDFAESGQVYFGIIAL
Outline: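 Human monocytic THP-1 cells are plated, treated with compound and held at 37 C for 17 hrs. Labeled anti-TNF-alpha antibody mixture is then added; after 3 hr at room temperature, TR-FRET signal reports secreted TNF-alpha.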

[20] = qHTS assay for cell viability of the p53RE-bla HCT-116 cell line (AID 743292); note: nearly all actives have a fitted effect of over 55% in size
Outline: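 Viability of compound-treated p53RE-bla HCT-116 cells is taken from ATP-dependent luciferase luminescence. Treatment lasts 16 h at 37 C after a 5 h settling period; detection follows 30 min at room temperature.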

Row | SMILES | Potency [1] | caspase-3 activation [2] | outcome [3] | outcome [4] | Potency [5] | outcome [6] | Potency [7] | Potency [8] | Potency [9] | Potency [10] | Potency [11] | Potency [12] | Potency [13] | Potency [14] | Potency [15] | Potency [16] | max response [17] | Potency [18] | outcome [19] | Potency [20]
1 | N#CCc1ccccc1 | inactive | -0.89% (inactive) | inactive | inactive | inactive | inactive | inactive | inactive | inactive | inactive | inactive | inactive | inactive | inactive | inactive | inactive | -0.865% | inactive | inactive | –
2 | C=CCBr | inactive | -0.133% (inactive) | inactive | inactive | inactive | inactive | inactive | inactive | inactive | inactive | inactive | inactive | inactive | inactive | inactive | inactive | -4.43% | inactive | inactive | inactive
3 | O=Cc1ccc2c(c1)OCO2 | inactive | -0.168% (inactive) | inactive | inactive | inactive | inactive | inactive | inactive | inactive | inactive | inactive | inactive | inactive | inactive | inactive | inactive | -8.14% | inactive | inactive | inactive
4 | O=Cc1ccc(Cl)cc1Cl | inactive | 8.63% (inactive) | inactive | inactive | inactive | inactive | inactive | inactive | inactive | inactive | inactive | inactive | inactive | inactive | inactive | inactive | -13.3% | inactive | inactive | inactive
5 | c1ccc(C2CO2)cc1 (stereo unspecified) | inactive | 1.66% (inactive) | inactive | inactive | inactive | inactive | inactive | – | inactive | inactive | inactive | inactive | inactive | inactive | inactive | inactive | -9.84% | inactive | inactive | inactive
6 | C=COC(C)=O | inactive | 1.08% (inactive) | – | inactive | inactive | – | inactive | inactive | inactive | inactive | inactive | inactive | inactive | inactive | inactive | inactive | -12.3% | inactive | inactive | inactive
7 | ClCC(Br)CBr (stereo unspecified) | inactive | 0.662% (inactive) | inactive | inactive | inactive | inactive | inactive | inactive | inactive | inactive | inactive | inactive | inactive | inactive | inactive | inactive | -1.84% | inactive | inactive | inactive
8 | Cl/C=C/Cl | inactive | -1.85% (inactive) | inactive | inactive | inactive | inactive | inactive | inactive | inactive | inactive | inactive | inactive | inactive | inactive | inactive | inactive | -8.73% | inactive | inactive | inactive
9 | Nn1cnnc1 | inactive | 0.14% (inactive) | inactive | – | inactive | inactive | inactive | inactive | inactive | inactive | inactive | inactive | inactive | inactive | inactive | inactive | -0.424% | inactive | inactive | inactive
10 | CC(=O)[O-].CC(=O)[O-].CC(=O)[O-].[Cr+3] | inactive | 0.251% (inactive) | inactive | inactive | inactive | – | inactive | inactive | inactive | inactive | inactive | inactive | inactive | inactive | inactive | inactive | -2.43% | inactive | inactive | –
11 | CC(Cl)(Cl)Cl | inactive | -0.991% (inactive) | inactive | inactive | inactive | inactive | inactive | inactive | inactive | inactive | inactive | inactive | inactive | inactive | inactive | inactive | 0.916% and -3.55% | inactive | inactive | inactive
12 | O=C(O)c1cccc(Cl)c1 | inactive | -2.79% (inactive) | inactive | inactive | inactive | inactive | inactive | inactive | inactive | inactive | inactive | inactive | inactive | inactive | inactive | inactive | – | inactive | inactive | –
13 | ClCCCCl | inactive | 2.19% (inactive) | inactive | inactive | inactive | inactive | inactive | – | inactive | inactive | inactive | inactive | inactive | inactive | inactive | inactive | -7.74% | inactive | inactive | inactive
14 | CCCCNC(=O)n1c(NC(=O)OC)nc2ccccc21 | inactive | 7.08% (inactive) | inactive | – | inactive | – | – | inactive | inactive | inactive | inactive | inactive | inactive | inactive | inactive | – | 3.99% | inactive | inactive | inactive
15 | N#CCBr | inactive | 0.425% (inactive) | inactive | inactive | inactive | inactive | inactive | inactive | inactive | inactive | inactive | inactive | inactive | inactive | inactive | inactive | 1.14% | inactive | inactive | inactive
